Compounds without any hit were thinned out: in the full panel of roughly 83,000, 20% have a hit.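 Results are percent growth after 48 hours of single-concentration exposure. 100 means growth as in untreated cells, lower positive values show inhibition; negative values down to -100 show cell death.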 A number with no mark means an inactive call. The source made the active and inactive calls. How the source made its calls: active means growth percent below 10; inactive means the rest.
Legend:
Assay in all cases: NCI-60 one-dose screen, 48 h (100 = growth as untreated, 0 = no growth, -100 = all killed)
Conditions in all cases: 10 µM unless noted
[1] = test system: EKVX NSCLC
[2] = test system: SN12C renal
[3] = test system: UO-31 renal
[4] = test system: TK-10 renal
[5] = test system: ACHN renal
[6] = test system: CAKI-1 renal
[7] = test system: A498 renal
[8] = test system: CCRF-CEM leukemia
[9] = test system: MOLT-4 leukemia
[10] = test system: SR leukemia
[11] = test system: RPMI-8226 leukemia
[12] = test system: OVCAR-8 ovarian
[13] = test system: OVCAR-5 ovarian
[14] = test system: OVCAR-4 ovarian
[15] = test system: SK-OV-3 ovarian
[16] = test system: IGROV1 ovarian
[17] = test system: OVCAR-3 ovarian
[18] = test system: HS 578T breast
[19] = test system: NCI/ADR-RES ovarian
[20] = test system: T-47D breast

SMILES | growth [1] | growth [2] | growth [3] | growth [4] | growth [5] | growth [6] | growth [7] | growth [8] | growth [9] | growth [10] | growth [11] | growth [12] | growth [13] | growth [14] | growth [15] | growth [16] | growth [17] | growth [18] | growth [19] | growth [20]
Nc1cc(-c2c[nH]c3ccccc23)nc2cc(-c3c[nH]c4ccccc34)nn12 | 74.5% | 73% | 44.2% | 89.4% | 51.6% | 59.4% | 42.3% | 45.4% | 34% | 14% | 35.9% | 64.3% | 51% | 65.1% | 139% | 57.2% | 92.4% | 81.1% | 59% | 68.7%
O=C1c2c(c3c4cccnc4[nH]c3c3ccc4ccccc4c23)C(=O)N1CCO | 108% | 84.4% | 56.1% | 127% | 48.3% | 42.6% | 57% | 42.8% | 31.7% | 9.85% (active) | 72.7% | 78% | 121% | 105% | 84.8% | 67.7% |  | 121% | 87.2% | 37.2%
N[C@@H](Cc1cn(-c2c3ccccc3nc3ccccc23)nn1)C(=O)O | 101% | 98.2% | 89.6% | 140% | 93.5% | 93.8% | 102% | 97.3% | 99.1% | 86% | 99.9% | 103% | 99.2% | 101% | 87.7% | 97.5% |  | 99.8% | 105% | 96.2%
CN1C(=S)N(C)C2C1NN=C1SC(c3ccccc3)=CC(=O)N12 (stereo not drawn) | 80.9% | 96.2% | 88.3% | 97.7% | 96.8% | 90.8% | 103% | 91% | 89.8% | 65.4% | 93.9% | 94.4% | 103% | 85.7% | 102% | 97.5% |  | 107% | 97.6% | 69.5%
CCCCN1C(=O)/C(=c2\sc3n(c2=O)C2C(NN=3)N(CC)C(=O)N2CC)c2cc(Cl)ccc21 (stereo not drawn) | 80.7% | 82% | 63% | 132% | 64.5% | 50.7% | 27.6% | 72.2% | 74.5% | 14.1% | 70.2% | 95.6% | 92.7% | 89.7% | 106% | 65.3% | 71.8% | 66.9% | 79.4% | 75%
Nc1cc(-c2c[nH]c3ccc(F)cc23)nc2cc(-c3c[nH]c4ccc(F)cc34)nn12 | 78.2% | 99% | 75.8% | 118% | 66.3% | 77.8% | 67.8% | 7.99% (active) | 39% | -22.1% (active) | 30.7% | 89.8% | 115% | 96.1% | 135% | 94.8% | 94.4% | 112% | 93% | 81.7%
COc1ccc(-c2nc3ccc(-c4nnc(SCC(=O)Nc5ccc(C(=O)/C=C/c6ccc(Cl)cc6)cc5)o4)cc3[nH]2)cc1OC | 91.9% | 94.9% | 87% | 134% | 94.3% | 100% | 100% | 100% | 75.8% | 73% | 75.5% | 106% | 95.2% | 108% | 111% | 91.9% | 116% | 96% |  | 89.4%
COc1ccc(-c2nc3ccc(-c4nnc(SCC(=O)Nc5ccc(C(C)=O)cc5)o4)cc3[nH]2)cc1 | 99.2% | 113% | 94.1% | 116% | 102% | 101% | 110% | 100% | 87.8% | 89.5% | 97.1% | 108% | 107% | 109% | 118% | 107% | 138% | 96.8% | 118% | 105%
Cc1ccc(-c2nc(C(Cl)Cl)nc3cc(-c4ccccc4)nn23)cc1 | -0.218% (active) | 51.4% | 45.3% | 23.7% | -59.8% (active) | -22.9% (active) | -31.3% (active) | 37.8% | 10.4% | 1.15% (active) | 6.1% (active) | 10.3% | -8.77% (active) | -24% (active) | -32.4% (active) | 29.3% | -42.7% (active) | 1.87% (active) | 13.5% | 51%
N#Cc1nc(-c2ccccc2)oc1N1CCC(CO)C1 (stereo not drawn) | 77.4% | 97.1% | 88.7% | 104% | 105% | 90.2% | 76.4% | 105% | 108% | 110% | 103% | 103% | 93.2% | 99% | 121% | 93.1% | 104% | 96.1% | 106% | 83%
CS(=O)(=O)c1ccc(-c2nc3ccccn3c2C=Nc2ccc(Cl)cc2)cc1 | 100% | 81.6% | 61.4% | 110% | 49.4% | 42.9% | 79.1% | 61.8% | 64.9% | 96.8% | 77.1% | 86.3% | 83.6% | 88.2% | 96.9% | 78.4% |  | 104% | 62.3% | 65.4%
O=C1C2=C(C(=O)c3c(O)cccc31)C(c1ccco1)c1sc(=O)[nH]c1S2 (stereo not drawn) | 83.4% | -73.6% (active) | 25.1% | 146% | 39.6% | 70.4% | 17.1% | 13% | 0.849% (active) | 15.8% | 18.7% | 2.5% (active) | 11.7% | 24.3% | 115% | 28.1% |  | -10.4% (active) | 9.22% (active) | 23.6%
CN1CCN(Cc2ccc(NC(=O)c3cncc(C#Cc4cnc5[nH]ncc5c4)c3)cc2C(F)(F)F)CC1 | 55.4% | 14.4% | 2.97% (active) | 49.7% | 8.5% (active) | -13.2% (active) | -5.79% (active) | 20.1% | 16.9% | 10.6% | 31.2% | 41.3% | 41.6% | 54.5% | 2.28% (active) | 7.92% (active) | 51.9% | 20.1% | 75.8% | 40.7%
COc1ccc(-c2nc3ccc(-c4nnc(SCC(=O)Nc5ccc(C(=O)/C=C/c6ccccc6)cc5)o4)cc3[nH]2)cc1OC | 104% | 94.8% | 88.5% | 133% | 96.3% | 97% | 112% | 88.4% | 80.5% | 83.6% | 64% | 104% | 99.4% | 109% | 117% | 96.4% | 114% | 96.1% | 110% | 86.9%
COc1cc(-c2nc3ccc(-c4nnc(SCC(=O)Nc5ccc(C(C)=O)cc5)o4)cc3[nH]2)cc(OC)c1OC | 94% | 92.8% | 85.2% | 121% | 98.9% | 92.7% | 95.4% | 104% | 110% | 96.5% | 108% | 94.9% | 99.9% | 111% | 112% | 99.3% | 119% | 103% | 107% | 103%
COc1ccc2[nH]cc(-c3cc(N)n4nc(-c5c[nH]c6ccc(OC)cc56)cc4n3)c2c1 | 80.1% | -64% (active) | -22.8% (active) | 16.5% | -31.9% (active) | -52.1% (active) | 83.1% | 0.363% (active) | -2.24% (active) | -23.6% (active) | -22.7% (active) | -62.6% (active) | 8.81% (active) | -8.27% (active) | 144% | 44.5% |  | 121% | 88.6% | -21.7% (active)

Reference: PubChem BioAssay (NCI)
